Assay results reported in PubChem BioAssay AID686978 (National Center for Advancing Translational Sciences (NCATS), 2013).
Out of some 420,000 compounds screened, about 64,000 (15%) were called active. Another 27% or so got no clear call; they are omitted. Calls follow the shape of the dose curve; as a rule, active = well fitted inhibition curve with a large enough effect; inconclusive = small, poorly fitted or top-dose-only effect; inactive = flat fitted curve, though single readings scatter. Only a sample is shown. Entries that show only a call come without a potency.

Experiment: qHTS for Inhibitors of human tyrosyl-DNA phosphodiesterase 1 (TDP1): qHTS in cells in absence of CPT; also: nearly all actives have a fitted effect of over 55% in size
Details: DT40 Tdp1-/- hTDP1 cells, no CPT, ATP luminescence, 48 h; activity change, negative = growth inhibition: at 46.2 µM (top of the series)
From the text: Human tyrosyl-DNA phosphodiesterase 1 (TDP1) is a novel repair gene, and we propose to use it as a new target for anticancer drug development. TDP1 is not an essential protein, but under treatment with topoisomerase I poison (camptothecin: CPT), TDP1 works as a critical factor for cell survival. To directly identify novel TDP1 inhibitors active in a cellular environment, we have knocked-out the Tdp1 gene in chicken DT40 cells (Tdp1-/-) and generated a complemented counterpart cells that contains a stable transfection of the human TDP1 gene (Tdp1-/-;hTDP1 cells). For the primary screen, Tdp1-/-;hTDP1 cells will be exposed to small molecules in the presence or absence of CPT, and their growth kinetics will be evaluated after 48 hours by measuring ATP activity. […] The hit compounds will then be evaluated in the presence or absence of CPT using Tdp1-/- cells. […] In tertiary assays, biochemical gel-based assays will be used to assess whether the hit compounds specifically target TDP1.
To this end, we have screened this cell line against the MLSMR in two primary screens. In one screen we add CPT and in the other we screen in the absence of CPT; this AID represents the screen where CPT was absent.
NIH Chemical Genomics Center [NCGC]
NIH Molecular Libraries Probe Centers Network [MLPCN]
Assay Submitter (PI): Yves Pommier, NCI
DT40-hTDP1 cells without 20 nM Camptothecin (add 20 microL of DMSO in 1 L of cell culture medium) were dispensed at 400 cells/5microL/well in tissue culture treated 1536-well white wall/solid bottom assay plates (Greiner Bio-One North America, NC, U.S.A.) using a Multidrop Combi 8 channel dispenser (Thermo Fisher, Waltham, MA, USA). 23 nL compounds and controls were transferred using the pin tool (Kalypsys, San Diego, CA, USA) to the assay plates. The assay plates were then incubated at 37 masculineC for a minimum 48 hr. Three microL of Cell Titer Glo solution was added to the plates and incubated at RT in dark for 30 min. Luminescence was read using ViewLux (Perkin Elmer) with 1 sec exposure slow speed, high gain and 2x binning.
Potency is read from the fitted curve at half-maximal effect.

Structure (SMILES) | Potency
Nc1ncnc2c1ncn2[C@@H]1O[C@H](CNCc2cccn2-c2nccs2)[C@@H](O)[C@H]1O | inactive
CCc1nc2c(OCC(N)=O)cccn2c1N(C)C(=O)c1ccc(OC)cc1 | inactive
COc1ccccc1-c1noc(CSc2nc(C)cc(=O)[nH]2)n1 | inactive
Cc1cc(C)n(S(=O)(=O)c2cccc([N+](=O)[O-])c2)n1 | inactive
O=C(CCN1C(=O)c2ccncc2C1=O)Nc1cc(F)ccc1F | inactive
O=C(O)[C@@H]1CCCN1c1ncnc2sc3c(c12)CCC3 | inactive
CS(=O)(=O)c1ccc2nc(NC(=O)C3C4C=CC(C4)C3C(=O)O)sc2c1 (stereo not drawn) | inactive
O=C(NCCO)C(=O)NCC(c1ccc2c(c1)OCO2)N1CCN(c2ccc(F)cc2)CC1 (stereo not drawn) | inactive
C/C(CC(O)(/C=N/O)c1ccccc1)=N\O (stereo not drawn) | inactive
Cc1ccc(NC(=O)c2ccco2)cc1 | inactive
N/C(=N\OC(=O)CCC1CCCCC1)c1ccccn1 | inactive
Cc1cc(C)c2c(=O)[nH]c(SCC(=O)Nc3ccc(Br)cc3)nc2n1 | inactive
CCOC(=O)c1ccc(NC(=O)c2cc(=O)[nH]c3ccccc23)cc1 | inactive
Cc1ccc(S(=O)(=O)N2CCC(C(=O)N[C@@H](C)C(=O)NCc3ccccc3)CC2)cc1 | inactive
CC1=C(C)CC(C(=O)NNC(=O)c2csc3c2CCC(C(C)(C)C)C3)C(C(=O)O)C1 (stereo not drawn) | inactive
Cc1ccc(CNC(=O)C2CCN(S(=O)(=O)c3ccc4nc5c(c(C(=O)O)c4c3)CC(C)CC5)CC2)cc1 (stereo not drawn) | inactive
Cc1cccc(NC(=O)Nc2ccc(OCc3ccccc3)cc2)n1 | inactive
COC(=O)CCNC(=O)c1ccc2[nH]c(C)c(C)c2c1 | inactive
COc1ccc(Cn2c(=O)c3oc4ccccc4c3n(CC(=O)Nc3ccc(F)cc3F)c2=O)cc1 | inactive
Cc1cccc(NC(=O)CSc2nc3c(c(=O)[nH]2)CCC3)c1C | inactive
N#Cc1cnn2cc(CCN3CCOCC3)c(-c3ccc(F)cc3)nc12 | inactive

Structure (SMILES) | Potency
Cc1ccccc1N1CC(C(=O)Nc2ccc(S(=O)(=O)N3CCCC3)cc2)CC1=O (stereo not drawn) | inactive
CCC1=C(OC(=O)N(CC)CC)N2C(=O)OC(=NCC3CC3)[C@]2(C)[C@H]2C1=CC[C@H]1C(=O)N(CC(=O)OC)C(=O)[C@H]12 | inactive
CCOC(=O)N1CCN(C(=O)c2cc3c(ccc4ccccc43)oc2=O)CC1 | inactive
N/C(=N\OC(=O)CCc1ccccc1)c1ccc(Cl)cc1 | inactive
Cn1c(=O)c2c(nc(NCCNC(=O)c3ccco3)n2Cc2ccccc2F)n(C)c1=O | 18.4 µM (active)
COc1ccc(N2C(=O)CN=C2Nc2cccc(C)c2C)cc1OC | inactive
COC(=O)C1=C(O)/C(=C/c2ccc(OCC(=O)Nc3ccccc3)cc2)N=C1C | inactive
O=C(c1cn(-c2ccccc2)nc1-c1cccnc1)N1CCCCC1 | inactive
Cc1ccc(N2CCN(C3=NC(=O)/C(=C\c4cccs4)S3)CC2)cc1 | inactive
NC(=NC(=O)c1ccccc1)N1CCOCC1 | inactive
CC1CCCN(S(=O)(=O)c2ccc(-c3ccc(=O)[nH]n3)o2)C1 (stereo not drawn) | inactive
COc1cccc(CN(C)CC(O)COC(c2ccccc2)c2ccccc2C)c1 (stereo not drawn) | 16.4 µM (active)
C=C(C)C(=O)O[C@H]1C/C(C)=C\C(=O)/C=C(\C)[C@H](O)[C@@H]2OC(=O)C(=C)[C@@H]21 | 1.16 µM (active)
COc1ccc(C(=O)Nc2c(N)nc(SCC(=O)Nc3ccc(C(C)=O)cc3)[nH]c2=O)cc1 | inactive
CCCCC12CN3CC(C)(CN(C1)C3c1ccc(O)c(OC)c1)C2=O (stereo not drawn) | inactive
CCOC(=O)[C@]12CCCC=C1N(CCC1=CCCCC1)C(=O)[C@H](CC(=O)N1CCSCC1)C2 | 16.4 µM (active)
COCC(C)NC(=O)CSc1nc2nn(-c3ccccc3)c(=O)c-2c2n1CCCCC2 (stereo not drawn) | inactive
CCc1ccccc1NC(=O)/C(=C/c1ccccc1)c1ccccc1 | 23.1 µM (active)
O=C(NC(=S)Nc1ccccc1N1CCCCC1)c1ccc(F)cc1 | inactive
Cc1c(NC(=S)NC(=O)CCc2ccccc2)c(=O)n(-c2ccccc2)n1C | inactive
O=C1CCc2cc(S(=O)(=O)N3CCC(C(=O)NCc4ccccc4Cl)CC3)ccc2N1 | inactive

Structure (SMILES) | Potency
COc1ccc(Nc2cc(C)nc(-n3nc(C)cc3C)n2)cc1 | 0.184 µM (active)
CCCCC(=O)OC1=CN(Cc2ccccc2)S(=O)(=O)c2ccccc21 | inactive
CC(Sc1nncs1)C(=O)NCc1ccc2c(c1)OCO2 (stereo not drawn) | inactive
COc1ccc(S(=O)(=O)Nc2ccc(F)cc2)c(C)c1C | inactive
COc1ccc(C(=O)Nc2nc(-c3ccc(S(=O)(=O)N4CCOCC4)cc3)cs2)cc1 | 20.6 µM (active)
O=C(CN1CCN(c2ccccc2)CC1)Nc1ccc(F)cc1 | inactive
CC(C)N=C1CCCC1C(=S)SSC(=S)C1CCCC1=NC(C)C (stereo not drawn) | 0.164 µM (active)
CCn1c(CSc2nc(C)cc(C)n2)nnc1SCC(N)=O | inactive
CNC[C@H](CC1CCCCC1)NC[C@H](NCCC1CCCC1)[C@H](C)O | 20.6 µM (active)
COc1ccc(CCn2c(=N)c(C(=O)NCc3ccco3)cc3c(=O)n4cccc(C)c4nc32)cc1 | 11.6 µM (active)
COc1ccc(CN2CCc3nc(Nc4ccccc4)ncc3C2)c(OC)c1OC | 20.6 µM (active)
CC(=O)Oc1cccc(C(=O)Nc2ccccc2NC(=O)c2cccc(OC(C)=O)c2)c1 | inactive
Cc1c(Cl)c([N+](=O)[O-])nn1CC(=O)NCC1CCCO1 (stereo not drawn) | inactive
Cc1ccn2cc(C(=O)NC3CCN(Cc4ccccc4)CC3)nc2c1 | inactive
CC(=O)OC1CCC2(C)C(=CCC3C4CC(=O)N(O)C(=O)C4(C)CCC32)C1 (stereo not drawn) | 5.17 µM (active)
CC1CC(C)CN(C(=O)CCNC(=O)Cn2cnc3ccccc3c2=O)C1 (stereo not drawn) | inactive
COc1ccc(Oc2coc3cc(OC(=O)c4cncc(Br)c4)ccc3c2=O)cc1 | inactive
CC1=C(c2ccc(F)cc2)S(=O)(=O)N=C1N1CCC(C(=O)NCCc2ccccc2C)CC1 | inactive
CCc1nc(SCC(=O)NNC(=O)c2ccc(C)cc2)c2ccccc2n1 | inactive
Cn1c(=O)c2c(SCC(=O)N3CCOCC3)nc(C3CC3)nc2n(C)c1=O | inactive
CCN(CC)C(=O)CSc1nc2cc3c(cc2c(=O)n1CCCC(=O)NCc1ccc2c(c1)OCO2)OCO3 | 16.4 µM (active)
